Experimental data taken from PubChem BioAssay (EPA / NIEHS).
Inconclusive results are not listed. Active and inactive are the calls of the source. The calls were made as follows: active = hit-call score of the fitted dose curve at least 0.9, where 1 is the maximum; inconclusive = response in the unintended direction; inactive = score below 0.9.

Columns and labels:
[1] = biological target: Cellular tumor antigen p53 (Homo sapiens) (UniProt P04637); assay: TOX21_p53_BLA_p5_ratio: Tox21 HCT-116 p53 Agonism Beta-lactamase Assay, Ratio, Phase 5 (AID 2283599)
Procedure, shortened: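 Beta-lactamase reporter ratio (blue 460 nm over green 530 nm, 405 nm excitation) after 2 h CCF4-AM loading, in HCT-116 cells exposed 16 h at 37 C to compounds pinned at 217-fold dilution. Increases relative to DMSO baseline scored.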

[2] = TOX21_p53_BLA_p5_viability: Viability Assessment in the Tox21 HCT-116 p53 Agonism Beta-lactamase Assay, Phase 5 (AID 2283600)
Procedure, shortened: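 Decreased CellTiter-Glo luminescence denotes lost viability. Exposure: 16 h at 37C, 5% CO2, with compounds from DMSO stocks diluted 217-fold in wells of 4000 cells.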

[3] = biological target: Cellular tumor antigen p53 (Homo sapiens) (UniProt P04637); assay: TOX21_p53_BLA_p4_ratio: Tox21 HCT-116 p53 Agonism Beta-lactamase Assay, Ratio, Phase 4 (AID 2283601)
Procedure, shortened: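 Signal is the blue/green (460nm/530nm) ratio of cleaved versus uncleaved CCF4-AM substrate, read after 2 h substrate loading. Cells were HCT116 carrying the p53-responsive beta-lactamase reporter, dosed 16 h at 37C, 5% CO2; CellTiter-Glo measured in parallel.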

[4] = Tanguay_ZF_120hpf_YSE_legacy: (Legacy) Oregon State University Tanguay Lab 120 Hour Post-fertilization zebrafish Assay for Yolk Sac Edema (AID 2283634);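 as to AC50: actives raise the incidence of yolk sac edema above the DMSO baseline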
Procedure, shortened: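 Dechorionated Tropical 5D wild-type zebrafish embryos were exposed statically, one per well, from 6 to 120 hpf at 28C in 0.64% DMSO. Yolk sac edema was scored present/absent by brightfield at 120 hpf, and dead embryos were excluded.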

[5] = Tanguay_ZF_120hpf_AXIS_legacy: (Legacy) Oregon State University Tanguay Lab 120 Hour Post-fertilization zebrafish Assay for Body Axis Malformation (AID 2283635);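 as to AC50: potency for an increased fraction of larvae scored with body axis malformation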
Procedure, shortened: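 Dechorionated wild-type Tropical 5D zebrafish embryos, one per well, statically exposed from 6 hpf to 120 hpf at 28C in 0.64% DMSO final. Body axis malformation scored present/absent by brightfield microscopy at 120 hpf; dead embryos excluded.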

[6] = Tanguay_ZF_120hpf_EYE_legacy: (Legacy) Oregon State University Tanguay Lab 120 Hour Post-fertilization zebrafish Assay for Eye Malformation (AID 2283636);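 also: binary presence or absence of eye malformation scored by brightfield in 120 hpf larvae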
Procedure, shortened: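 Binary brightfield scoring of eye defects at 120 hpf after static exposure from 6 hpf of single pronase-dechorionated wild-type embryos (28C, 0.64% DMSO). Non-mortality endpoints omitted where embryos died; fit vs DMSO.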

[7] = Tanguay_ZF_120hpf_SNOU_legacy: (Legacy) Oregon State University Tanguay Lab 120 Hour Post-fertilization zebrafish Assay for Snout Malformation (AID 2283637)
Procedure, shortened: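 Binary snout-malformation call at 120 hpf in wild-type 5D embryos, chorion removed by pronase, under static exposure from 6 hpf at 28C (0.64% DMSO). Embryos dying by 24 or 120 hpf excluded.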

[8] = Tanguay_ZF_120hpf_JAW_legacy: (Legacy) Oregon State University Tanguay Lab 120 Hour Post-fertilization zebrafish Assay for Jaw Malformation (AID 2283638);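 as to AC50: active means more embryos with jaw malformation than DMSO controls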
Procedure, shortened: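 Dechorionated Tropical 5D wild-type zebrafish embryos, one per well, exposed statically from 6 hpf to 120 hpf at 28C in 0.64% DMSO. Jaw malformation was scored by brightfield microscopy as present or absent. It was not scored in dead embryos.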

[9] = Tanguay_ZF_120hpf_OTIC_legacy: (Legacy) Oregon State University Tanguay Lab 120 Hour Post-fertilization zebrafish Assay for Otic Vesicle Malformation (AID 2283639)
Procedure, shortened: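 Wild-type zebrafish larvae, whole-embryo exposure from early stage to 120 hpf at 28C. Binary brightfield scoring of otic vesicle morphology, fitted in the positive direction against the DMSO baseline.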

Measured: AC50

Sequence of Cellular tumor antigen p53 (Homo sapiens) (P04637 whole entry, looked up): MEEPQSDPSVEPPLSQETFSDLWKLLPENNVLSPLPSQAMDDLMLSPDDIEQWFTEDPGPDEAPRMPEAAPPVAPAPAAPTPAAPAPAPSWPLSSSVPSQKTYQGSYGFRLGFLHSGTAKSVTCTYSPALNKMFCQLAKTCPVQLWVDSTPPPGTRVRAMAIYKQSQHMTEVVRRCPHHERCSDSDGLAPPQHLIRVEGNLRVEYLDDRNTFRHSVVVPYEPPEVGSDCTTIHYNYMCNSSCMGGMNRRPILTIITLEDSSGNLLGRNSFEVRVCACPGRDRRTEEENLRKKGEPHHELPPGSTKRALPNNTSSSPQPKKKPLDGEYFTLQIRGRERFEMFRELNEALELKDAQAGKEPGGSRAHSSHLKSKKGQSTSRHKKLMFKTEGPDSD

Nc1ccc2c(c1)C(=O)c1ccccc1C2=O
inactive: all assays above

Cc1cccc(C)c1O
not listed: [9]
inactive: all other assays above

Cc1ccccc1Cl
inactive: all assays above

OC[C@@H](O)[C@@H](O)[C@H](O)[C@H](O)CO
inactive: all assays above

Cc1nc(-c2ccc3c(c2)CCN(CCC2CCC(NC(=O)/C=C/c4ccc(F)cc4)CC2)CC3)no1 (stereo not drawn)
active: [1] 37.9 µM
inactive: all other assays above

O=[N+]([O-])C(CO)(CO)CO
inactive: all assays above

Cc1ccc2ncccc2c1
inactive: all assays above

C=CCc1ccc(O)c(OC)c1
inactive: all assays above

CN1CCCC1=O
not listed: [7]
inactive: all other assays above

CCCCCCCCCCCCCO
inactive: all assays above

COc1cc(-c2nc(NC(=O)c3cc4cc(C)cc(C)c4n3CC(=O)O)sc2CCC2CCCCC2)c(OC)cc1Cl
active: [1] 9.04 µM | [2] 3.51 µM | [3] 3.39 µM
inactive: all other assays above

NS(=O)(=O)c1cc2c(cc1Cl)NCNS2(=O)=O
inactive: all assays above

C1CCC(SSC2CCCCC2)CC1
not listed: [6] | [7]
inactive: all other assays above

O=C(O)CCCCC(=O)O
not listed: [5]
inactive: all other assays above

CCCc1cc(=O)[nH]c(=S)[nH]1
not listed: [9]
inactive: all other assays above

Nc1ccc(S(=O)(=O)c2ccc(N)cc2)cc1
not listed: [4]
inactive: all other assays above

O=C(OCCCCCOC(=O)c1ccccc1)c1ccccc1
inactive: all assays above

CCNc1cccc(C)c1
inactive: all assays above

CCc1c(C(=O)NN2CCCCC2)nn(-c2ccc(Cl)cc2Cl)c1-c1ccc(Br)cc1
inactive: all assays above

COc1ccc(S(=O)(=O)N2C(=O)[C@@](c3ccccc3OC)(N3C[C@H](O)C[C@H]3C(=O)N(C)C)c3cc(Cl)ccc32)c(OC)c1
active: [1] 75 µM | [2] 77.4 µM | [3] 86.6 µM
not listed: [9]
inactive: all other assays above

C=CCOC(=O)c1ccccc1C(=O)OCC=C
active: [4] 30.9 µM
inactive: all other assays above

Cc1cc(=O)[nH]c(=S)[nH]1
inactive: all assays above

CC=Cc1ccc(O)c(OC)c1
not listed: [7]
inactive: all other assays above

CC(=O)Oc1ccccc1C(=O)O
not listed: [6] | [9]
inactive: all other assays above

CCOC(=O)C(C)(C)Oc1ccc(Cl)cc1
inactive: [1] | [2] | [3] | [4] | [6]
active: [5] 63.8 µM

CCCCC(CC)COC(=O)CC(C(=O)OCC(CC)CCCC)S(=O)(=O)O (stereo not drawn)
active: [1] 79.2 µM [middle of 4 runs] | [2] 62.1 µM [middle of 4 runs] | [3] 79.2 µM [middle of 4 runs]
inactive: all other assays above

CC(C)(C)c1cc(O)c(C(C)(C)C)cc1O
active: [1] 90.5 µM | [4] 25.7 µM | [5] 25.7 µM | [7] 35.6 µM | [8] 47.5 µM
inactive: [2] | [3] | [6] | [9]

Oc1ccc2ccccc2c1N=Nc1ccccc1
active: [4] 43.7 µM | [5] 17.3 µM | [7] 43.8 µM | [8] 9.73 µM
inactive: all other assays above
